# HT1080 IDH1KD tx – qHTS for induction of synthetic lethality in tumor cells producing 2HG: qHTS for the HT-1080-IDH1KD cell line; 2% of 360,000 active; Potency, µM (doses to about 46.1 µM), without a hit: at the highest dose activity, negative = toxicity, usual class: cytotoxic; HT-1080 IDH1 knockdown viability, ATP luminescence, 48 h; AID 686971, 2013;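 further: 0% = DMSO wells and -100% = cell-free medium wells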
#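 HT-1080-IDH1KD cells (IDH1 knocked down), 750/well in RPMI with 5% FBS, treated with compound 48 h at 37 degrees C. Viability by CellTiter-Glo luminescence, normalised to DMSO and no-cell wells; concentration-response curves classed.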
# TDP1 cell noCPT – qHTS for Inhibitors of human tyrosyl-DNA phosphodiesterase 1 (TDP1): qHTS in cells in absence of CPT | Potency, µM (series often up to 46.2 µM), without a hit: top-dose activity change, negative = growth inhibition, actives largely listed as inhibitors | AID 686978, 2013 | DT40 Tdp1-/- hTDP1 cells, no CPT, ATP luminescence, 48 h | 15% of 420,000 active; further: nearly all actives have a fitted effect of over 55% in size
#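 Compound effects on proliferation are scored in DT40 Tdp1-/-;hTDP1 cells in the absence of CPT. ATP levels (CellTiter-Glo luminescence) are recorded after a ≥48 hr, 37 °C incubation.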
# HT1080-NT tox – qHTS for induction of synthetic lethality in tumor cells producing 2HG: qHTS for the HT-1080-NT fibrosarcoma cell line. HT-1080-NT fibrosarcoma viability, CellTiter-Glo ATP luminescence, 48 h. Potency, µM (series often up to 46.1 µM), without a hit: top-dose activity, negative = less viability, hits mostly cytotoxic. 1.6% of 360,000 active. AID 686970, 2013;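 further: NT is the 2HG producing partner of a matched IDH1 knockdown line; 0% = DMSO-treated cells and -100% = media-only wells without cells; nearly all actives have a fitted effect of over 55% in size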
#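 Compounds were tested in concentration-response format on HT-1080-NT cells for 48 hours at 37 degrees C. Cell viability came from CellTiter-Glo luminescence; curves were classified by r2, response magnitude and activity.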
# KB-3-1 cytotox – qHTS assay for MDR1-selective chemotherapeutics: Primary screen using the parental adenocarcinoma cell KB-3-1; KB-3-1 viability, CellTiter-Glo ATP luminescence, 72 h; Potency, µM (doses to about 46.1 µM), most hits filed as cytotoxic; 1.4% of 400,000 active; AID 1347075, 2019; further: nearly all actives have a fitted effect of over 60% in size
#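 Parental KB-3-1 viability, qHTS format: 72 h compound exposure, 37 °C; CellTiter-Glo; media-only wells and DMSO plates as controls; concentration-effect fits on corrected data.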
# KB-V1 cytotox – qHTS assay for MDR1-selective chemotherapeutics: Primary screen using the drug-selected MDR subline cells KB-V1. KB-V1 MDR cells viability, CellTiter-Glo, 72 h. Potency, µM (series often up to 46.1 µM), usual class: cytotoxic. 3.4% of 400,000 active. AID 1347076, 2019; further: nearly all actives have a fitted effect of over 60% in size
#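 Cytotoxicity via CellTiter-Glo luminescence after 72 h compound exposure at 37 degrees C. Cells: drug-selected KB-V1 line, DMEM phenol-red free plus 10% FBS. Compounds tested at multiple concentrations; normalized data fitted to concentration-effect curves.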
# TDP1 cell CPT – qHTS for Inhibitors of human tyrosyl-DNA phosphodiesterase 1 (TDP1): qHTS in cells in presence of CPT; 12% of 420,000 active; Potency, µM (top dose mostly 46.2 µM), inactives show at the highest dose activity change, negative = growth inhibition, most hits filed as inhibitors; chicken DT40 Tdp1-/-;hTDP1 cells + 20 nM CPT, ATP luminescence, 48 h; AID 686979, 2013; further: nearly all actives have a fitted effect of over 55% in size
#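 Chicken DT40 Tdp1-/- cells stably complemented with human TDP1 were seeded at 400 cells/well in medium containing 20 nM camptothecin, exposed to pin-transferred compounds, and grown at 37 °C for at least 48 hr. Viability was read as ATP luminescence.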
# An asterisk follows results filed as active; i = inactive; ? = inconclusive; / = no result shown. Sampled rows, rich in hits. Any-hit rate of the full collection: about 19%. The call rests on the fitted dose curve; in most records, active means well fitted curve in the direction sought with a large enough effect; inconclusive means small, poorly fitted or top-dose-only effect, or another doubt; inactive means no such curve, though single readings can be large; an effect the other way counts as inactive or inconclusive. Unless noted, on the % scale 0 is the no-effect control and ±100 the full control effect; potency means the concentration at half of the fitted maximal effect.
SMILES,HT1080 IDH1KD tx,TDP1 cell noCPT,HT1080-NT tox,KB-3-1 cytotox,KB-V1 cytotox,TDP1 cell CPT
O=C(NCc1cccnc1)/C(=C\c1ccc(-c2cccc(Cl)c2)o1)S(=O)(=O)c1ccccc1,?,5.17µM*,-18.3%,?,4.11µM*,4.61µM*
Cc1ccc(N2CC(NC(=O)c3ccc(Br)o3)CC2=O)cc1C (configuration not stated),/,?,/,/,/,-24.2%
CCC(C)NC(=O)c1ccc2nc(Cc3ccccc3)oc2c1 (configuration not stated),/,14.6µM*,/,i,i,?
COc1ccccc1C(=O)NC(CCSC)C(=O)NCCCSc1ccccc1 (configuration not stated),1.8%,?,3.1%,i,i,?
Cc1cccc(Nc2ncnc(N)c2[N+](=O)[O-])n1,-9.7%,16.4µM*,12.7%,i,i,9.2µM*
Cc1ccc(S(=O)(=O)N2CCN(c3nc(-c4ccccc4)nc4ccccc34)CC2)cc1,/,-16.2%,/,?,i,6.8%
O=C(O)c1cc(N/N=C/c2c(O)ccc3ccccc23)ccc1Cl,-3.8%,10.4%,2.8%,i,i,-23.8%
COc1nn(-c2ccccc2)c(=O)c(Cl)c1Cl,13µM*,4.61µM*,11.6µM*,?,i,5.17µM*
CC(Sc1nnnn1C1CC1)C(=O)N1c2ccccc2NC(=O)C1(C)C (configuration not stated),-1.2%,-1.2%,6.4%,i,20.6µM*,-18.9%
COCCNC(=O)C1(C)CCCN(C(=O)c2cccc(OC(F)(F)F)c2)C1 (configuration not stated),24.5%,-12.0%,9.5%,i,i,9.8%
CCOC(=O)c1ccc(NC(=O)c2csnn2)cc1,/,-29.5%,/,i,i,-3.1%
CCCC(=O)Nc1nc2ccc(S(=O)(=O)N3CCCCC3)cc2s1,4.11µM*,1.3µM*,?,13µM*,?,1.3µM*
CC1CCCC(NC(=O)CC2Nc3ccccc3NC2=O)C1C (configuration not stated),0.4%,-7.1%,-3.2%,i,16.4µM*,?
CCOC(=O)c1c(Nc2ccc(OCC)cc2)nnc(-c2ccccc2)c1-c1ccccc1,/,20.6µM*,/,i,i,14.6µM*
O=[N+]([O-])c1ccc(S(=O)(=O)N2CCN(C3CCN(Cc4ccccc4)CC3)CC2)cc1,2.5%,?,4.4%,i,?,-29.9%
CC(C)(C)c1ccc(C(=O)NNC(=O)CCc2ccccc2)cc1,2.1%,-9.3%,6.7%,i,i,3.2%
COc1cc(C(=O)NCC(c2ccc(F)cc2)N2CCOCC2)ccc1OCc1ccccc1Cl (configuration not stated),-16.2%,?,-2.6%,i,i,?
Cc1ccc2nc(-c3ccc(C#N)cc3)c(Cc3ccccc3C(F)(F)F)n2c1,?,?,?,i,i,23.1µM*
O=C(COc1ccccc1)Nc1cccc(-c2ccc(N3CCOCC3)nn2)c1,-0.5%,9.2µM*,-9.7%,i,?,?
CCOc1cc(-c2nc(-c3ccccc3OC)no2)cc(OCC)c1OCC,11.5%,29.1µM*,9.8%,i,i,?

# Assay outcomes: PubChem, National Center for Advancing Translational Sciences (NCATS)
